Shown are actives, neighbours in structure and some others; about 2.5% of the full set was active somewhere.
SKN-1 inh: C. elegans SKN-1 inhibition | C. elegans VP596 Pgst-4::GFP/RFP ratio, acrylamide-induced, 24 h | inhibition, % at 21.8 µM | 360,000 compounds, 0.49% hits | AID 624304;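 active means interference check ratio from 0.5 to 1.5 plus GFP to RFP signal ratio inhibition reaching or exceeding a fixed threshold, cut at about 30% in these data, passing the limit was not always enough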
CRFBP-R2 block: blocks CRF-induced signaling of the CRF-BP/CRF-R2 complex | inhibition, % at 11.8 µM | AID 588475 | HEK293 CRF-R2/CRF-BP, CRF-induced calcium fluorescence | 350,000 compounds, 0.59% hits;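 active means inhibition of the ligand-induced calcium signal above about 50% at the single tested concentration, limit read from the data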
hiPSC survival: increases survival of single human iPS cells | 360,000 compounds, 0.044% hits | hiPSC single-cell survival, ATPlite luminescence; 100% = ROCK inhibitor wells, 0% = DMSO | survival enhancement, % at 20 µM; in the data active means survival enhancement above about 18%;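 further: cells exposed to compounds for 16 hours before the ATP read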
TAG inh: triacylglycerol accumulation inhibition | 230,000 compounds, 0.66% hits | inhibition, % at 12.5 µM | H9c2 cells, Nile Red lipid (TAG) fluorescence; cells loaded with 200 µM oleic acid;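 active means pattern-corrected inhibition of lipid staining of at least 50% with the nuclear-stain viability signal not falling by more than 50%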
CRFBP-R2 agonist: CRF-BP/CRF-R2 complex agonism; HEK293 CRF-R2/CRF-BP, calcium dye fluorescence (FLIPR); percent of saturating CRF peptide response; activation, % at 13.2 µM; 350,000 compounds, 0.46% hits;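 active means activation of at least 50%, plus an integration ratio under a set limit after plate pattern correction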
Cardio protect: modulators protecting cardiomyocytes from myocardial damage; H9c2 cardiomyocytes, H2O2 injury protection, ATPLite, 2 h; protection from H2O2 cell death, % at 20 µM; 360,000 compounds, 0.63% hits; AID 588492;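 active means compounds giving at least 50% protection of heart cells from peroxide-induced death in the single-dose screen, raw or plate-pattern-corrected value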
Of the large screens only hits and unclear results are named; the others gave an inactive call.

S=C1SCN(Cc2cccnc2)CN1Cc1cccnc1	CRFBP-R2 agonist 101
CCCCCCC[C@@H](C/C=C/CCC(=O)N(C)C/C(=C/Cl)C/C(=C\C(=O)N1C[C@H](O)CC1=O)OC)OC	none
COc1ccc(C(=O)NC(=S)NNC(=O)c2ccccc2O)cc1	CRFBP-R2 agonist 59 (no result: TAG inh)
O=C(NCc1ccncc1)c1cc(F)c(F)cc1Cl	CRFBP-R2 block 60
O=C(C[C@H]1C[C@@H]2c3cc(NC(=O)c4cccnc4)ccc3O[C@@H]2[C@H](CO)O1)NCc1ccncc1	none
C#CCOCCOCCOCCNc1nc(N2CCN(C(=O)CCCCCCCCCCNC(=O)[C@H](CCCCN)n3cc(C)nn3)CC2)nc(N2CCN(C(=O)CCCCCCCCCCNC(=O)[C@@H]([C@H](C)CC)n3cc(CCCCCN)nn3)CC2)n1	TAG inh 74.6 (no result: CRFBP-R2 block, CRFBP-R2 agonist)
CSCC[C@H](N)C(=O)N1CCC(C(=O)N[C@@H](Cc2c[nH]c3ccccc23)C(=O)O)CC1	SKN-1 inh 36 (no result: TAG inh)
NC(=O)c1ccc(NC(=O)CCC(=O)c2cccs2)cc1	hiPSC survival 62 (no result: TAG inh)
COC(=O)[C@]12CCCCC=C1N(Cc1ccc(Cl)cc1Cl)C(=O)[C@H](CC(=O)NCCc1ccccc1OC)C2	none (no result: CRFBP-R2 block, TAG inh, CRFBP-R2 agonist, Cardio protect)
C/C(=N\NC(=O)c1ccc(NS(=O)(=O)c2cccs2)cc1)c1ccccc1	CRFBP-R2 block 58.2
O=C(Nc1ccccc1)c1nc[nH]c1C(=O)NCCNC(=O)c1[nH]cnc1C(=O)Nc1ccccc1	Cardio protect 52
CC(C)CSc1nnc2[nH]c(=O)cc(N)n12	CRFBP-R2 block 96.0 (no result: TAG inh)
C=CCn1c(SCc2ccc(F)cc2)nc2c1c(=O)[nH]c(=O)n2C	CRFBP-R2 block 62.1
Cc1ccc2nc(NCCC(=O)O)nc(-c3ccccc3)c2c1	CRFBP-R2 agonist 146
NS(=O)(=O)c1ccc(NC(=O)CCC(=O)c2cccs2)cc1	none (no result: TAG inh)
C=C(C)Cn1c(SCC(=O)N/N=C/c2c(O)ccc3ccccc23)nc2ccccc2c1=O	Cardio protect 69 (no result: TAG inh)
COc1ccc(OC)c(C2=Nn3c(nnc3-c3ccco3)SC2)c1	none (no result: TAG inh)
N#C/C(=C\c1ccccc1[N+](=O)[O-])C(=O)NC1CCCCC1	CRFBP-R2 agonist 100
CN(C)CCNC(=O)c1ccc(-c2cnn(C)c2)c2ccoc12	none (no result: CRFBP-R2 block, CRFBP-R2 agonist)
O=C(Oc1ccc[nH]c1=O)C1CC1	none
C[C@]12CC[C@@H]3c4ccc(O)cc4CC[C@H]3[C@@H]1CC[C@@H]2O	none
O=S(=O)(NC1CCCCC1N1CCOCC1)c1ccc(Cl)cc1 (stereo unspecified)	CRFBP-R2 agonist 133
O=C(N/N=C/c1ccsc1)c1cc(-c2ccncc2)nc2ccccc12	none
COCCNC(=O)C1(C)CCCN(C(=O)c2ccc(OC)c(OC)c2)C1 (stereo unspecified)	none (no result: CRFBP-R2 block, CRFBP-R2 agonist)
O=C(CCc1ccccc1)NC1CCSC1=O (stereo unspecified)	SKN-1 inh 46.6
O=C(CN1CCCCCC1)Nc1ccc(Cl)cn1	none (no result: TAG inh)
C[C@@H]1CN([C@@H](C)CO)S(=O)(=O)c2ccc(Br)cc2O[C@H]1CN(C)C(=O)c1ccccc1	none
CCCCCCn1c(SCCN2CCOCC2)nc2c1c(=O)[nH]c(=O)n2C	hiPSC survival 26.3
CC[C@]12C(=O)N(C)C[C@H]([C@@H]3C(=O)N(C)C(=O)[C@@H]31)N2C(=O)c1ccc(C(C)(C)C)cc1	none
O=C(CCC(=O)N1CCc2ccccc2C1)NCCc1ccc(Cl)cc1	none
Cc1cc(N2CCOCC2)nc(NCc2ccccc2)n1	CRFBP-R2 agonist 122 (no result: TAG inh)
CCn1nnc2sc3c(c2c1=O)CCC(C)C3 (stereo unspecified)	SKN-1 inh 36
CN1C/C(=C/c2cccnc2)C(=O)/C(=C/c2cccnc2)C1	hiPSC survival 24 (no result: TAG inh)
Nc1nnc(SCc2cc3c(cc2Cl)OCO3)s1	CRFBP-R2 block 59
COCCNC(=O)C1(C)CCN(C(=O)Cc2ccc(OC)c(OC)c2)C1 (stereo unspecified)	none (no result: CRFBP-R2 block, CRFBP-R2 agonist)
CCOC(=O)c1c(NC(=O)C(=O)N/N=C/c2ccc(O)c(OC)c2)sc2c1CCCCC2	CRFBP-R2 block 55, Cardio protect 53 (no result: TAG inh)
COc1ccc(C2NCCc3c2[nH]c2ccccc32)cc1COc1ccc(F)cc1 (stereo unspecified)	TAG inh 115
COc1cc(-c2ccc3cc(OC)c(OC)c(OC)c3c2)cc(OC)c1OC	CRFBP-R2 block 58
C/C=C/c1cccc(-c2nc(C(=O)NC3CCC3)cc3c2[C@@H](CCO)N(S(=O)C(C)(C)C)C3)c1 (stereo partly specified)	none (no result: CRFBP-R2 block, TAG inh, CRFBP-R2 agonist)
c1cncc(-c2nc(-c3cccs3)cs2)c1	none
CCCn1c(=O)c(C(=O)NNC(=O)c2ccccc2[N+](=O)[O-])c(O)c2ccccc21	none (no result: CRFBP-R2 block, CRFBP-R2 agonist)
O=C(COc1cccc2c1CCNC2=O)Nc1cccc(F)c1	Cardio protect 74.1
Cn1c(=O)c(Nc2ccc(Cl)cc2)c2c3c(cccc31)C(=O)c1ccccc1-2	CRFBP-R2 agonist 111.0 (no result: SKN-1 inh, hiPSC survival, TAG inh, Cardio protect)
Cn1c2ccccc2c2cc(/C=N/NC(=O)c3cc(O)ccc3O)ccc21	Cardio protect 53
Cc1cccc(CSC(=N)N)c1	none (no result: TAG inh)
COCCCNc1nccn2ccnc12	none (no result: CRFBP-R2 block, CRFBP-R2 agonist)
Cc1cc(C=O)c(O)cc1O	none
CCN1/C(=C/c2cc[n+](CCCS(=O)(=O)[O-])c3ccccc23)Sc2ccccc21	none (no result: TAG inh)
S=P(c1ccc(N2CCOCC2)cc1N1CCOCC1)(N1CCOCC1)N1CCOCC1	SKN-1 inh 44
O=C(/C=C/c1cccc(O)c1)c1cccnc1	none
CCC(C)c1ccc(NC(=S)Nc2ccc(OC)cc2)cc1 (stereo unspecified)	CRFBP-R2 block 133 (no result: TAG inh)
O=C(NCCO)c1cc2ccccc2cc1O	none (no result: TAG inh)
O=c1cc(-c2ccccc2)[nH]n1-c1ccc([N+](=O)[O-])cc1	CRFBP-R2 block 51 (no result: TAG inh)
CC(C)c1nnc2c(N(C)S(=O)(=O)c3ccccc3)nc3ccccc3n12	none (no result: TAG inh)
O=C(c1ccncc1)N1CCN(C(=O)c2ccco2)CC1	none
COc1ccc(C(=O)NNC(=S)NC(=O)/C=C/c2cccs2)cc1	none
N#C/C(=N\Nc1ccccc1)C(N)=S	none
COc1ccc(N=Cc2c(O)n(-c3cccc(C)n3)c(=O)c3ccccc23)c(OC)c1	CRFBP-R2 agonist 72
O=C(COC(=O)CNC(=O)C1CCCCC1)NCc1ccc(Cl)cc1	none
Cc1ccc(N=Cc2cc(Br)cc(Cl)c2O)cc1	Cardio protect 75.5
CCCn1cnc2cc(NCc3ccccn3)ccc21	none

Assay outcomes (PubChem BioAssay)
